Laboratory results published in PubChem BioAssay AID1159580 (chemical genetic matrix, 2015).
The campaign covered roughly 5,500 compounds. About 2,000 (36%) were called active. About 18% were inconclusive and are not listed. Rule as the data show it: active = normalized growth mostly below about 0.91 (no sharp cut-off); inconclusive = no clear call, values can overlap the other calls; inactive = mostly above about 0.92. The list shows a part of the results.

Test: chemical genetic growth profiling, strain panel (AID 1159580);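 also: tested at 20 µM; growth read once vehicle control cultures reached saturation at 30 °C; 1 = growth at the plate median or of vehicle wells; lower values mean less growth of the strain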
Conditions: S. cerevisiae deletion strains, growth OD

Measured: normalized growth

CC(CC(=O)C1OC1(C)C)C1C(=O)CC2(C)C3=CCC4C(C)(C)C(OC5OCC(O)C(O)C5O)CCC45CC35C(O)CC12C (configuration not stated)
inactive: locus YAL021C, strain ccr4, stronger effect = lower value 1.03 | locus YAL026C, strain drs2, stronger effect = lower value 1.01 | locus YAL030W, strain snc1, stronger effect = lower value 1.04 | locus YBL061C, strain skt5, stronger effect = lower value 1.02 | locus YBR009C, strain hhf1, stronger effect = lower value 1.02 | locus YBR023C, strain chs3, stronger effect = lower value 1.01 | locus YBR171W, strain sec66, stronger effect = lower value 1.03 | locus YBR231C, strain swc5, stronger effect = lower value 1.02 | locus YBR279W, strain paf1, stronger effect = lower value 1.02 | locus YCL011C, strain gbp2, stronger effect = lower value 1.02 | locus YCL016C, strain dcc1, stronger effect = lower value 1 | locus YCL061C, strain MRC1, stronger effect = lower value 1.02 | locus YCL069W, strain vba3, stronger effect = lower value 1.01 | locus YCR088W, strain abp1, stronger effect = lower value 1.02 | locus YDL005C, strain med2, stronger effect = lower value 1.03 | locus YDL040C, strain nat1, stronger effect = lower value 1.02 | locus YDR001C, strain nth1, stronger effect = lower value 1.02 | locus YDR069C, strain doa4, stronger effect = lower value 1.03 | locus YDR137W, strain rgp1, stronger effect = lower value 1.04 | locus YDR159W, strain sac3, stronger effect = lower value 1.04 | locus YDR195W, strain ref2 1.01 | locus YDR297W, strain sur2, stronger effect = lower value 1.02 | locus YDR334W, strain swr1, stronger effect = lower value 1.01 | locus YDR335W, strain msn5, stronger effect = lower value 1.02 | locus YDR392W, strain spt3, stronger effect = lower value 1.03 | locus YEL003W, strain gim4, stronger effect = lower value 1.02 | locus YEL037C, strain rad23, stronger effect = lower value 1.04 | locus YEL061C, strain CIN8 (second series), stronger effect = lower value 1.02 | locus YER015W, strain faa2, stronger effect = lower value 1.02 | locus YER016W, strain bim1, stronger effect = lower value 1.02 | locus YER111C, strain swi4, stronger effect = lower value 1.03 | locus YER155C, strain BEM2 (second series), stronger effect = lower value 1.03 | locus YFR010W, strain ubp6, stronger effect = lower value 1.03 | locus YGL167C, strain pmr1, stronger effect = lower value 1.03 | locus YGL173C, strain kem1, stronger effect = lower value 1.02 | locus YGL227W, strain vid30, stronger effect = lower value 1.02 | locus YGL240W, strain doc1, stronger effect = lower value 1.03 | locus YGL253W, strain hxk2, stronger effect = lower value 1.01 | locus YHR013C, strain ard1, stronger effect = lower value 1.08 | locus YHR027C, strain rpn1, stronger effect = lower value 1.02 | locus YHR142W, strain chs7, stronger effect = lower value 1.01 | locus YJL092W, strain hpr5, stronger effect = lower value 1.02 | locus YJL095W, strain BCK1 (second series), stronger effect = lower value 1.03 | locus YJL115W, strain asf1, stronger effect = lower value 1.01 | locus YJL129C, strain trk1, stronger effect = lower value 1.01 | locus YJL154C, strain vps35, stronger effect = lower value 1.02 | locus YJL164C, strain tpk1, stronger effect = lower value 1.01 | locus YJL166W, strain qcr8, stronger effect = lower value 1.02 | locus YJL187C, strain SWE1, stronger effect = lower value 1.02 | locus YKL160W, strain elf1, stronger effect = lower value 1.03 | locus YKR026C, strain gcn3, stronger effect = lower value 1.03 | locus YKR091W, strain srl3, stronger effect = lower value 1.03 | locus YLL001W, strain dnm1, stronger effect = lower value 1.01 | locus YLL026W, stronger effect = lower value 1.02 | locus YLL041C, strain sdh2, stronger effect = lower value 1.01 | locus YLR027C, strain aat2, stronger effect = lower value 1.03 | locus YLR221C, strain rsa3, stronger effect = lower value 1.02 | locus YLR258W, strain gsy2, stronger effect = lower value 1.01 | locus YLR262C, strain YPT6 (second series), stronger effect = lower value 1.05 | locus YLR320W, strain mms22, stronger effect = lower value 1.04 | locus YLR342W, strain FKS1, stronger effect = lower value 1.01 | locus YLR357W, strain rsc2, stronger effect = lower value 1.02 | locus YLR370C, strain arc18, stronger effect = lower value 1.02 | locus YLR384C, strain iki3, stronger effect = lower value 1.02 | locus YML120C, strain ndi1, stronger effect = lower value 1.02 | locus YMR058W, strain fet3, stronger effect = lower value 1.02 | locus YMR125W, strain sto1, stronger effect = lower value 1.03 | locus YMR129W, stronger effect = lower value 1.02 | locus YMR205C, strain PFK2, stronger effect = lower value 1.03 | locus YMR231W, strain pep5, stronger effect = lower value 1.01 | locus YNL071W, strain lat1, stronger effect = lower value 1.01 | locus YNL209W, strain ssb2, stronger effect = lower value 1.02 | locus YNL248C, strain rpa49, stronger effect = lower value 1.02 | locus YNL322C, strain KRE1 (second series), stronger effect = lower value 1.03 | locus YNR049C, strain mso1, stronger effect = lower value 1.02 | locus YOR001W, strain rrp6, stronger effect = lower value 1.02 | locus YOR070C, strain gyp1, stronger effect = lower value 1.01 | locus YOR080W, strain dia2, stronger effect = lower value 1.03 | locus YOR083W, strain WHI5, stronger effect = lower value 1.02 | locus YOR106W, strain vam3, stronger effect = lower value 1.03 | locus YOR265W, strain rbl2, stronger effect = lower value 1.01 | locus YOR270C, strain vph1, stronger effect = lower value 1.02 | locus YOR290C, strain snf2, stronger effect = lower value 1.02 | locus YPL051W, strain arl3, stronger effect = lower value 1.02 | locus YPL078C, strain atp4, stronger effect = lower value 1.02 | locus YPL106C, strain sse1, stronger effect = lower value 1.04 | locus YPL240C, strain hsp82, stronger effect = lower value 1.04
